Bioassay records from PubChem.
A549 viability – Nrf2 qHTS screen for inhibitors: counterscreen for cytotoxicity; Potency, µM (series often up to 46 µM), for the others: at the highest dose activity change, negative = cytotoxicity, hits mostly inhibitors; 0.16% of 390,000 active; AID 504648, 2011; A549 ARE-Fluc cells, CellTiter-Fluor viability, 18-24 h; further: potency means the concentration at half of the fitted maximal effect; on the % scale 0 is the no-effect control and ±100 the full control effect
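A549 ARE_Fluc cells in 5% FBS OPTI-MEM were exposed to compounds in concentration-response for 18-24 h at 37 deg C. Viability was read by CellTiter-Fluor fluorescence (Ex 405/Em 525) after 30 min, before the luciferase read.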
miR-21 reporter – qHTS Assay for Modulators of miRNAs and/orActivators of miR-21 | Potency, µM (top dose mostly 38.3 µM), without a hit: at the highest dose activity change, positive = activation, usual class: activators | HeLa miR-21 FLuc reporter, luciferase, 48 h | 340,000 tested, under 10 active;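 further: % of control where 0% means no effect; miR-21 action dims this reporter so a rising signal means less miR-21 action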
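HeLa cells endogenously expressing miR-21, stably carrying CMV-driven firefly luciferase with a downstream miR-21 binding site, 2000 cells/well. Titrations up to approximately 40 uM, 48 hours; luciferase luminescence read.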
Nrf2 activator – qHTS of Nrf2 Activators. Potency, µM (top dose mostly 46.1 µM), without a hit: at the top dose activation, most hits filed as activators. AREc32 ARE-luciferase reporter (MCF7-derived line), luminescence, 24 h. 0.31% of 410,000 active; further: potency means the concentration at half of the fitted maximal effect; % of control where 0% means no effect; nearly all actives have a fitted effect of over 65% in size
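AREc32_Fluc, 1000 cells/well, OPTI-MEM + 5% FBS, o/n 37 deg C 5% CO2; 23 nL cpd by pin tool, 24 hr; Steady-Glo 30 min RT, luminescence.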
p53 reactivation – qHTS assay for re-activators of p53 using a Luc reporter; Potency, µM (titrated, usually from 92.2 µM), inactives show at the top dose activity change, positive = activation, actives largely listed as activators; 0.063% of 320,000 active; H1299 p53-A138V BP100-luciferase reporter, luminescence, 24 h; further: potency means the concentration at half of the fitted maximal effect; % of control where 0% means no effect; nearly all actives have a fitted effect of over 45% in size
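p53-null H1299 cells stably carrying temperature-sensitive p53-A138V and a BP100-luciferase reporter were pinned with compounds (4-point, 1:5 series) and held 24 hrs at 37 deg C. Luminescence was read 10 min after detection reagent.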
ClpP mod – qHTS Assay for Activators of ClpP | AID 651965, 2013 | 1.9% of 340,000 active | purified B. subtilis ClpP, FRET peptide cleavage, 20 min | Potency, µM (highest dose often 57.5 µM), without a hit: at the highest dose activity change, negative = active; active means well fitted falling curve with a large enough effect; inconclusive means small, poorly fitted or top-dose-only effect; inactive means no such curve, though single readings can be large or run the other way; further: potency means the concentration at half of the fitted maximal effect; the source files actives as falling curves though it sought activators and does not explain the sign; nearly all actives have a fitted effect of over 65% in size
Target sequence (P80244 whole entry, looked up): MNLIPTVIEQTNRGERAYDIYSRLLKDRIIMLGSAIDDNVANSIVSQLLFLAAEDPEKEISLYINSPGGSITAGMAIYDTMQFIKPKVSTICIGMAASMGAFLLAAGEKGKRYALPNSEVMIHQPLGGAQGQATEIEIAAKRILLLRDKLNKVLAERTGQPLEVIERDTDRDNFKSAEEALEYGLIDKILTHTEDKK
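ClpP 10 microg/mL final, pH 8 Tris/KCl buffer with BSA, glycerol, Tween-20; compound pinned in; FRET-FV substrate; RT 20 min; Ex320/Em430; ΔFRET vs ADEP 5.8 microM, DMSO, no enzyme.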
Nrf2 inh – Nrf2 qHTS screen for inhibitors | Potency, µM (doses to about 46 µM), without a hit: at the top dose activity change, negative = inhibition, hits mostly inhibitors | A549 ARE-Fluc reporter, luciferase luminescence, 18-24 h | 2.1% of 360,000 active; further: potency means the concentration at half of the fitted maximal effect; on the % scale 0 is the no-effect control and ±100 the full control effect; nearly all actives have a fitted effect of over 60% in size
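Cells were seeded and rested 2 h, then exposed to compounds for 18-24 h. CellTiter-Fluor was read first as a viability measure. BugLite was added 15 min before the final luminescent read of ARE-luciferase activity in A549 cells.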
* = called active by the depositor; ? = inconclusive; nt = not tested or not shown; ! = not active in a repeat; [ ] = dose if it differs, or a comment. The list is not random: actives were taken first. Their share in the collection is about 3.7%. Unless noted, the call rests on the fitted dose curve; in most records, active means well fitted curve in the direction sought with a large enough effect; inconclusive means small, poorly fitted or top-dose-only effect, or another doubt; inactive means no such curve, though single readings can be large; an effect the other way counts as inactive or inconclusive.

SMILES	A549 viability	miR-21 reporter	Nrf2 activator	p53 reactivation	ClpP mod	Nrf2 inh
O=C(C(Cc1ccccc1)N1C(=O)C2C3C=CC(C3)C2C1=O)N1CCCCCC1 (stereo not given)	-13%	-5%	0%	nt	1%	4%
Cc1c(CN(C)C(=O)CSc2nc(-c3ccco3)cc(C(F)(F)F)n2)cnn1C	-18%	-1%	0%	-5%	-9%	16µM*
CC(=O)c1c(C(C)=O)c(C)n(-c2nc(-c3ccc(Br)cc3)c(C)s2)c1C	?	-4%	0%	-3%	0%	26µM*
CCC(=O)NC(c1cccs1)c1cc([N+](=O)[O-])c2cccnc2c1O (stereo not given)	?	0%	0%	?	-1%	?
CC(C)(C)NC(=O)C(c1ccc(-c2ccccc2)cc1)N(C[C@H]1CC[C@@H]([C@@H]2CC[C@H](CO)O2)O1)C(=O)c1ccc(-c2ccccc2)cc1 (stereo not given in full)	?	nt	0%	7%	0%	?
COc1cccc(C2c3c(ncn(-c4ccc5c(c4)OCO5)c3=N)Oc3ccc4ccccc4c32)c1 (stereo not given)	-7%	nt	nt	nt	nt	7%
CCc1c(C)nc2nncn2c1NCc1ccccc1	-2%	18%	1%	nt	-3%	?
COc1ccc(-c2c(C#N)c(N)nc3c2CCc2ccccc2-3)cc1OC	nt	10%	-2%	-6%	13µM*	?
Cc1ccc2nc(-c3ccc(SCC(=O)Nc4nnc(C)s4)nc3)[nH]c2c1	?	-6%	0%	-10%	-1%	?
COc1cc(NS(=O)(=O)c2c(C)nc3sc(C)c(C)n3c2=O)cc(OC)c1	3%	-5%	0%	nt	-5%	22%
COCc1cc(C)nc(N2CCCCC2)c1C#N	1%	-6%	-1%	5%	22µM*	14%
C=CC(=O)Nc1cccc(N(C)c2ccnc(Nc3ccc(N4CCN(C)CC4)cc3)n2)c1	1µM*	nt	6%	nt	-3%	?
O=C(Nc1c2c(nn1-c1ccc(Cl)cc1)CS(=O)(=O)C2)c1cccc(F)c1	-2%	8%	-1%	nt	-2%	nt
CCOC(=O)CSc1nc(-c2ccc3c(c2)OCO3)ccc1C#N	-5%	-51%	1%	?	25µM*	?
Cc1cc2c(s1)c1cnn(Cc3ccc(F)c(F)c3)c(=O)c1n2C	-2%	nt	nt	nt	nt	13%
CC(C)(C)c1ccc(C(=O)NCC(=O)OC(C(=O)Nc2cc(C(F)(F)F)ccc2Cl)c2ccccc2)cc1 (stereo not given)	1%	nt	nt	nt	nt	?
O=C(Nc1ncc2c(n1)-c1ccccc1CC2)c1ccc(Cl)cc1	14%	3%	22%	-2%	28µM*	4%
O=C1NC(c2ccccc2Cl)Nc2ccccc21 (stereo not given)	-3%	17%	0%	-14%	25µM*	-26%
CCOC(=O)C1=C(C)N=C2c3ccccc3C(=O)C2C1c1ccc(Cl)cc1 (stereo not given)	16µM*	9%	8%	0%	-1%	?
CC(C)CC(COCc1ccc(Cl)cc1)N1CCN(C(=O)c2ccc(Cl)cc2Cl)CCC1=O (stereo not given)	?	18%	-1%	-2%	-2%	21µM*
COc1cccc(-c2cc(C(F)(F)F)nc(NCCc3ccccc3)n2)c1	12%	-24%	3%	nt	28µM*	4%[9.27 µM]
CSc1ccc(/C=N/N2CCN(Cc3ccc(C)cc3C)CC2)cc1	-2%	3%	0%	8%	-1%	3%
CC1CCCC(NC(=O)c2ccc3c(=O)n(CC4CCCO4)c(=O)[nH]c3c2)C1C (stereo not given)	-9%	13%	0%	-33%	25µM*	-22%
COc1ccc(CNC(=O)CSCc2nc(-c3ccccc3C)oc2C)cc1	-15%	-7%	3%	nt	-2%	?
O=C1/C(=C\c2ccco2)NC(=S)N1c1ccccc1	-5%	-21%	8.9µM*	2%	nt	?
SMILES	A549 viability	miR-21 reporter	Nrf2 activator	p53 reactivation	ClpP mod	Nrf2 inh
COc1ccc(-c2cc(C(F)(F)F)nc(SCC(=O)Nc3cc(C)on3)n2)cc1	3%	0%	1%	8%	4µM*	4%
CCC1(CC)SC(N)=NC1=O	4%	nt	-1%	nt	nt	-7%
Cc1[nH]c2ccccc2c1SCc1nnc(SCc2ccccc2)n1C	3%	13%	-1%	-4%	?	26µM*
CC1CC1C(=O)Nc1nc(-c2ccc(Cl)s2)cs1 (stereo not given)	2%	-5%	5%	3%	nt	23µM*
Cc1cc(C)c2c(n1)SCC(=O)N2CC(=O)Nc1cccc(C)c1C	-20%	16%	0%	nt	3%	?
O=C/C(=C\Nc1ccccn1)c1nc2cc(Cl)ccc2o1	3%	-21%	23%	30%	2%	26%
COc1ccc(C(=O)C[n+]2ccc(N(C)C)cc2)cc1	-11%	8%	-1%	-1%	nt	21µM*
COc1ccc(S(=O)(=O)N(C)c2ccc(C(=O)N3CCCCC3)cc2)cc1	-10%	8%	0%	6%	-19%	?
O=C(Cn1cnc2ccccc2c1=O)N1CCN(Cc2ccc3c(c2)OCO3)CC1	-7%	5%	0%	-1%	2%	?
CN(c1ccc(C(=O)Nc2ccc3c(c2)n(C)c(=O)n3C)cc1)S(C)(=O)=O	0%	-4%	0%	1%	25µM*	-10%
CC1CCN(C(=O)c2ccccc2SCC(=O)NCC2CCCCC2)CC1	-14%	nt	9%	5%	22µM*	0%
Nc1ncnc2oc(-c3ccoc3)c(-c3ccco3)c12	-1%	nt	nt	nt	4%	?
COc1ccccc1CCNC(=O)CCSc1nc(-c2ccco2)cc(C(F)(F)F)n1	-19%	0%	-1%	-5%	0%	18µM*
COc1cccc(CNC(=O)c2ccc(-c3nc(CS(=O)c4ccccc4)c(C)o3)cc2)c1 (stereo not given)	11%	5%	7%	nt	-17%	-5%
Cc1ccc(-n2ncc3c(N4CCCC4)ncnc32)c(C)c1	-5%	-49%	0%	-35%	1%	25%
